{"source": "PubChem BioAssay AID488802", "about": "(Broad Institute, 2010)", "note": "Results with a measured potency or affinity are listed apart. A number with no mark means an inactive call. How the calls were made is not given here."}
{"experiment": "single-agent growth inhibition of C. albicans, dose response, counter-screen for antifungal drug resistance project, C. albicans CaCi-2, dry powder (AID 488802)", "details": "C. albicans CaCi-2 (fluconazole-resistant clinical isolate) growth, no fluconazole, Alamar Blue, 48 h; series mostly up to 26 µM; activity change, negative = inhibition: at the top concentration"}
{"compound": "CCOC(=O)c1c2ccccc2nn1Cc1ccc(Cl)cc1", "activity change, negative = inhibition": "-15.6%"}
{"compound": "COc1ccc2c(c1)c1nc3n(c(=O)c1n2CC(=O)N1CCC(Cc2ccccc2)CC1)CCS3", "activity change, negative = inhibition": "7.8%"}
{"compound": "O=S(=O)(c1ccc(Cl)cc1)N1CCN(c2ccnc3cc(Cl)ccc23)CC1", "activity change, negative = inhibition": "-32.2%"}
{"compound": "COc1ccc(OC)c2c(C)cc(N3CCN(C(=O)c4ccc(Cl)cc4)CC3)nc12", "activity change, negative = inhibition": "-9.23%"}
{"compound": "O=C(Cn1c2ccccc2c2nc3n(c(=O)c21)CCS3)N1CCCC1", "activity change, negative = inhibition": "9.78%"}
{"compound": "O=C(Cn1nc(-c2ccccc2)c2ccccc21)N1CCc2ccccc2C1", "activity change, negative = inhibition": "-15.2%"}
{"compound": "COC(=O)Cn1nc(-c2ccc(Cl)cc2)c2ccccc21", "activity change, negative = inhibition": "-11.2%"}
{"compound": "O=C(O)c1nn(Cc2ccc(Cl)cc2)c2ccccc12", "activity change, negative = inhibition": "-23.6%"}
{"compound": "COc1ccc2c(c1)c1nc3n(c(=O)c1n2CC(=O)N1CCC(C)CC1)CCS3", "activity change, negative = inhibition": "13.5% [at 2.6 µM]"}
{"compound": "O=C(Cn1nc(-c2ccccc2)c2cc(Cl)ccc21)N1CCOCC1", "activity change, negative = inhibition": "14.3%"}
{"compound": "O=C(c1ccc(Cl)cc1)N1CCN(c2ccccn2)CC1", "activity change, negative = inhibition": "-37.2%"}
{"compound": "CNC(=O)Cn1nc(-c2ccccc2)c2ccccc21", "activity change, negative = inhibition": "-11.6%"}
{"compound": "COC(=O)Cn1nc(-c2ccccc2)c2ccccc21", "activity change, negative = inhibition": "-40.4%"}
{"compound": "CCCNC(=O)Cn1nc(-c2ccccc2)c2ccccc21", "activity change, negative = inhibition": "7.83%"}
{"compound": "O=C(Cn1c2ccccc2c2nc3n(c(=O)c21)CCS3)NCCc1ccc(Cl)cc1", "activity change, negative = inhibition": "19.3%"}
{"compound": "O=C(c1ccc(Cl)cc1)N1CCN(c2cc(C(F)(F)F)nc3ccccc23)CC1", "activity change, negative = inhibition": "-13.8%"}
{"compound": "O=C(Cn1c2ccccc2c2nc3n(c(=O)c21)CCCS3)c1ccc(F)cc1", "activity change, negative = inhibition": "6.11%"}
{"compound": "c1ccc(-c2n[nH]c3ccccc23)cc1", "activity change, negative = inhibition": "18.7%"}
